# Measured values from PubChem BioAssay (NCATS).
# Records with an inconclusive call do not appear. A call without a number means that no potency is given here. The source made the active and inactive calls. Unless noted, calls come from the whole dose curve; as a rule, active = well fitted curve in the direction sought with a large enough effect; inconclusive = small, poorly fitted or top-dose-only effect, or another doubt; inactive = no such curve, though single readings can be large; an effect the other way counts as inactive or inconclusive. Numbered stars: 1 amine (or outer) side, 2 acyl side, 3 side chain; on linkers, the order of the positions; unused ones are H or OH. Bridge positions count the residues as written; N and C are the ends. Square brackets hold non-standard residues; d marks the D form. Peptide text beside a SMILES is read from it. I, II: the chains in the order shown. Actinocin(9to1) = Cc1c2oc3c(C)ccc(C(=O)[*:1])c3nc-2c(C(=O)[*:2])c(N)c1=O; NMeV = CN[C@H](C(=O)O)C(C)C; Sar = CNCC(=O)O
# Assays:
# [1] = target: ATP-dependent 6-phosphofructokinase (Trypanosoma brucei brucei) (UniProt O15648); assay: qHTS Assay to Find Inhibitors of T. brucei phosphofructokinase: hit validation (AID 492961);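 note: luminescence reports ADP formed as PFK phosphorylates fructose-6-phosphate with ATP; series mostly up to about 51 µM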
# How it was run: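 ADP-Glo luminescence read-out of ADP formed by 1.25 nM PFK from 0.1 mM ATP and 0.5 mM F6P (TEA pH 8.0, 45 min, RT). Compounds titrated; activity normalized to no-enzyme and full-enzyme controls.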
# [2] = target: Ubiquitin carboxyl-terminal hydrolase 1 (Homo sapiens) (UniProt O94782); assay: Inhibitors of USP1/UAF1: Pilot qHTS (AID 504865);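 note: rhodamine fluorescence freed from ubiquitin-rhodamine substrate followed over time; top concentration of the series differs between compounds; nearly all actives have a fitted effect of over 35% in size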
# How it was run: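 Kinetic fluorescence assay: 1nM USP1/UAF1, 15 min compound preincubation, then 150nM Ub-Rho; 480/540 nm.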
# [3] = target: Transient receptor potential cation channel subfamily V member 1 (Homo sapiens) (UniProt Q8NER1); assay: HTS Assay for Compounds that Act as Enhancers of the Vanilloid Receptor 1 (AID 488979)
# How it was run: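 Calcium influx kinetics via Fluo-8 (480/520 nm) in TRPV1-expressing cells, 2000/well cultured overnight at 35.5C. Compound-alone read 3 min (agonist phase), followed by EC20 capsaicin challenge for 2 min (enhancer phase).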
# [4] = target: Thyrotropin receptor (Homo sapiens) (UniProt P16473); assay: qHTS Assay for Antagonists of the Thyroid Stimulating Hormone Receptor (AID 488980); note: series mostly up to about 58 µM
# How it was run: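 Cells expressing human TSHR (HEK293) are dispensed in HBSS/HEPES containing 70 uM RO 20-1724, compound is added, then TSH at EC80 (4 nM final). Antibody in lysis buffer follows, 30 minutes at room temperature before HTRF detection.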
# [5] = target: Thyrotropin-releasing hormone receptor (Homo sapiens) (UniProt P34981); assay: qHTS for Small Molecule Agonists and Allosteric Enhancers of Human TRH Receptor: Validation Screen for Agonists (AID 493127;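 active = calcium activation more than 3 SD above the typical response in the agonist read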;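 note: intracellular calcium rise by fluo-8 fluorescence before TRH EC20 addition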); settings: TRH receptor agonist cell assay; at 2 µM; stronger effect = higher value
# How it was run: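 Read-out: intracellular calcium release measured kinetically by FDSS (fluo-8, ex 480/em 530 nm), 1 reading/s after a 10-cycle baseline. TRHR cells, 2000/well, cultured 18 h at 33.5C, dye-loaded at room temp. Compound-evoked positive calcium signal flags agonists.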
# [6] = target: Galactokinase (Homo sapiens) (UniProt P51570); assay: qHTS Validation Assay for Inhibitors of Human Galactokinase (GALK) (AID 493189)
# How it was run: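 Compounds were pin-transferred into ATP buffer, then GALK-galactose mix was added (final 5 nM enzyme, 100 uM galactose, 35 uM ATP). After 1 h at room temperature, remaining ATP was measured luminescently.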
# [7] = Validation screen for small molecules that induce DNA re-replication in SW480 colon adenocarcinoma cells (AID 504364)
# How it was run: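 Read-out: total Hoechst intensity of nuclei by fluorescence scanning imager; hits raise the fraction of nuclei with elevated DNA content. Cells received compound for 48 hr at 37 C before a 40 min stain.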
# [8] = Inducers of the Endoplasmic Reticulum Stress Response (ERSR) in human glioma: Validation (AID 504836)
# How it was run: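 ERSR induction read as luciferase luminescence (Bright-Glo, 10 min at room temperature) in stably transfected human U87-MG glioma cells exposed to compounds for 16 h, using GRP78 as sensor.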
# [9] = target: D(1A) dopamine receptor (Homo sapiens) (UniProt P21728); assay: HTS Assay for Allosteric Agonists of the Human D1 Dopamine Receptor: Primary Screen for Agonists (AID 488981)
# How it was run: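 Calcium flux in an inducible, force-coupled HEK293 Trex D1 line (overnight at 30 C): agonist mode is the 180 s kinetic read after compound; potentiator mode is the following 180 s read after dopamine at EC20.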
# [10] = target: D(1A) dopamine receptor (Homo sapiens) (UniProt P21728); assay: HTS Assay for Allosteric Agonists of the Human D1 Dopamine Receptor: Primary Screen for Antagonists (AID 488983);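 note: calcium flux response to an EC80 dopamine challenge measured with no-wash dye; nearly all actives have a fitted effect of over 65% in size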; note: potency is the fitted concentration of half-maximal effect
# How it was run: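 Calcium flux readout, no-wash dye, inducible HEK293 T-REx D1 line (force-coupled). Compound added after 10 s baseline, 180 s kinetic read; then dopamine at EC80, further 180 s read.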
# [11] = Validation screen for small molecules that induce genotoxicity in human embryonic kidney (HEK293T) cells expressing luciferase-tagged ELG1 (AID 493106)
# How it was run: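 qHTS format; 2,000 HEK293T ELG1-luc cells/well; 23 nL compound via pin tool; 16 hr, 37 °C/5% CO2; ONE-Glo, 30 min RT; luminescence read.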
# [12] = Nrf2 qHTS screen for inhibitors: Validation (AID 493153; active = well fitted inhibition curve with a large enough effect in the main read-out, with a control signal flat, not every such curve was filed as active); settings: Potency: luciferase luminescence; viability change: measured here: cytotoxicity max response
# How it was run: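 Concentration-response test in A549 ARE_Fluc reporter cells (5% FBS OPTI-MEM), compound exposure 18-24 h at 37°C, 5% CO2. Cell viability measured first by CellTiter-Fluor fluorescence; ARE-driven luciferase luminescence then measured as Nrf2 activity.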
# [13] = qHTS for Inhibitors of Cell Surface uPA Generation: Validation Assay (AID 493164);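 note: RAW 264.7 macrophage cells exposed to compound for 18 h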
# How it was run: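 Compounds are titrated over seven points (2.45 nM–38.3 uM final) onto pre-plated RAW 264.7 cells and incubated for 18 h. Retained intracellular ATP, measured with ATP-Lite, indicates blocked lethal factor entry.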
# [14] = target: Peptidyl-prolyl cis-trans isomerase NIMA-interacting 1 (Homo sapiens) (UniProt Q13526); assay: qHTS Validation Assay to Find Inhibitors of Pin1 (AID 504536; active = well fitted inhibition curve with a large enough effect in the polarisation, with a control signal flat, not every such curve was filed as active; the % refers to the polarisation)
# How it was run: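 Fluorescence polarization competition: compounds (titration) displace HiFluor-488-labeled Pin1-1b peptide from Pin1 (0.3 uM final) in pH 7.5 HEPES buffer with DTT, 10 min at room temperature; %Activity normalized to no-enzyme wells, curves fitted.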
# [15] = target: Phosphoglycerate kinase, glycosomal (Trypanosoma brucei brucei) (UniProt P07378); assay: qHTS Validation Assay to Find Inhibitors of Phosphoglycerate Kinase (AID 504547)
# How it was run: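 Luminescence end-point (Kinase-Glo Plus, 10 min) after a 60 min room-temperature coupled reaction. GAPDH at 100nM final supplies 1,3-BPG to PGK. Buffer: 100mM TEA pH 7.6, 5mM MgCl2, 0.01% Tween-20. Wells lacking PGK served as controls.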
# [16] = target: phosphoglycerate mutase (Leishmania major) (UniProt Q4Q090); assay: qHTS Validation Assay to Find Inhibitors of Phosphoglycerate Mutase (AID 504548);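 note: end-point luminescence from Kinase-GloPlus after the PGAM reaction; series mostly up to about 58 µM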
# How it was run: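 L. major PGAM (1.25nM final) was added to substrate buffer and pinned compound, incubated 45 minutes at room temperature, then Kinase-GloPlus added; luminescence read after 10 minutes. Buffer: 100 mM TEA pH 7.6, 5 mM MgCl2, 0.01% Tween-20.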
# [17] = qHTS for Inhibitors of ATXN expression: Validation of Cytotoxic Assay (AID 588349)
# How it was run: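 Cytotoxicity counter-screen: HEK293 cells exposed to compound titrations, 72 hr, 37 degrees C. Read-out is intracellular ATP (CellTiter Glo luminescence) as a viability measure.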
# [18] = target: DNA dC->dU-editing enzyme APOBEC-3G (Homo sapiens) (UniProt Q9HC16); assay: qHTS for inhibitors of Vif-A3G interactions: Validation (AID 588379)
# How it was run: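 Yellow fluorescence (Ex 488, Em 500-530) of Vif-coexpressing HeLa A3G-eYFP cells, scanned by Acumen cytometer, reports blocked A3G degradation. Cells plated at 700/well overnight at 37 deg C before compound addition, then a further overnight compound incubation at 37 deg C.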
# [19] = target: ATPase family AAA domain-containing protein 5 (Homo sapiens) (UniProt Q96QE3); assay: Validation screen for small molecules that inhibit ELG1-dependent DNA repair in human embryonic kidney (HEK293T) cells expressing luciferase-tagged ELG1 (AID 493107);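 note: cells co-treated with the DNA-damaging agent 5-fluorouridine alongside compound; series mostly up to about 46 µM; inhibitors lower the ELG1-luciferase luminescence signal; nearly all actives have a fitted effect of over 70% in size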
# How it was run: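 ELG1-luciferase HEK293T reporter; 5-fluorouridine + compound/DMSO, 16 hr, 37 °C, 5% CO2; ONE-Glo 30 min RT; luminescence read, qHTS format.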
# D(1A) dopamine receptor (Homo sapiens), sequence (P21728 whole entry, looked up): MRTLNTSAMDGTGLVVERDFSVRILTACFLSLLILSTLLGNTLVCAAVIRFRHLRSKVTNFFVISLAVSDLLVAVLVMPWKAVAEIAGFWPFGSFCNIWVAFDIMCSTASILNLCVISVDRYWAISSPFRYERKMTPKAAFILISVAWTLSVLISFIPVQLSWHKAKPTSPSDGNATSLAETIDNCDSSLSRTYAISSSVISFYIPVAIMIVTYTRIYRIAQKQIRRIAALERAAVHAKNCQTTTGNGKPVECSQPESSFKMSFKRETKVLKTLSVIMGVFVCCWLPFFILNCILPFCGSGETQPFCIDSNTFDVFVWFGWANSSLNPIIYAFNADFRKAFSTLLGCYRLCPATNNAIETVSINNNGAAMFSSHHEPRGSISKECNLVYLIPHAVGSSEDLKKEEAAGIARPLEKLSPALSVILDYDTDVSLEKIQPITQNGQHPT
# Transient receptor potential cation channel subfamily V member 1 (Homo sapiens), sequence (Q8NER1 whole entry, looked up): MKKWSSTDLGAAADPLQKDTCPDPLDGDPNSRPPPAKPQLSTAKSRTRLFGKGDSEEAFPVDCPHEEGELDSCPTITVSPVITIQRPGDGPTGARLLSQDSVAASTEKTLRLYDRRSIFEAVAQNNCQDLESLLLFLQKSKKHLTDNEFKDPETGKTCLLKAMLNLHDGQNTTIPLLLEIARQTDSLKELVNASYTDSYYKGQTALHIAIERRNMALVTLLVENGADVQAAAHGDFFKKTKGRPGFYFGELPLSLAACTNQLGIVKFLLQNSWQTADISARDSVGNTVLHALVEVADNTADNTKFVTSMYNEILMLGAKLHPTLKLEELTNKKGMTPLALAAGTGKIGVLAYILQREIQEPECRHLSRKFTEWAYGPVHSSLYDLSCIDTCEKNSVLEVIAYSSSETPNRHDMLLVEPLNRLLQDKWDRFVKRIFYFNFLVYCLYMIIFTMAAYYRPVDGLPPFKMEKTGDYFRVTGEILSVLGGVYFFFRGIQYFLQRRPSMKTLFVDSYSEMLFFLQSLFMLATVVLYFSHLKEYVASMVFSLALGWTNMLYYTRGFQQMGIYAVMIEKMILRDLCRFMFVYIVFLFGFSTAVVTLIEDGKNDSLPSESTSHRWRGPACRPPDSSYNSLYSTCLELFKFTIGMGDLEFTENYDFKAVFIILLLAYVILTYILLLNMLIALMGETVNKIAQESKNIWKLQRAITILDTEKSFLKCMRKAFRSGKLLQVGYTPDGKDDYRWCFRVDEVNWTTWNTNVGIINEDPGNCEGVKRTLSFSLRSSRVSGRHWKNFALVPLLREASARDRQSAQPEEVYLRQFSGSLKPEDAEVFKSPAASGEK
# Thyrotropin receptor (Homo sapiens), sequence (P16473 whole entry, looked up): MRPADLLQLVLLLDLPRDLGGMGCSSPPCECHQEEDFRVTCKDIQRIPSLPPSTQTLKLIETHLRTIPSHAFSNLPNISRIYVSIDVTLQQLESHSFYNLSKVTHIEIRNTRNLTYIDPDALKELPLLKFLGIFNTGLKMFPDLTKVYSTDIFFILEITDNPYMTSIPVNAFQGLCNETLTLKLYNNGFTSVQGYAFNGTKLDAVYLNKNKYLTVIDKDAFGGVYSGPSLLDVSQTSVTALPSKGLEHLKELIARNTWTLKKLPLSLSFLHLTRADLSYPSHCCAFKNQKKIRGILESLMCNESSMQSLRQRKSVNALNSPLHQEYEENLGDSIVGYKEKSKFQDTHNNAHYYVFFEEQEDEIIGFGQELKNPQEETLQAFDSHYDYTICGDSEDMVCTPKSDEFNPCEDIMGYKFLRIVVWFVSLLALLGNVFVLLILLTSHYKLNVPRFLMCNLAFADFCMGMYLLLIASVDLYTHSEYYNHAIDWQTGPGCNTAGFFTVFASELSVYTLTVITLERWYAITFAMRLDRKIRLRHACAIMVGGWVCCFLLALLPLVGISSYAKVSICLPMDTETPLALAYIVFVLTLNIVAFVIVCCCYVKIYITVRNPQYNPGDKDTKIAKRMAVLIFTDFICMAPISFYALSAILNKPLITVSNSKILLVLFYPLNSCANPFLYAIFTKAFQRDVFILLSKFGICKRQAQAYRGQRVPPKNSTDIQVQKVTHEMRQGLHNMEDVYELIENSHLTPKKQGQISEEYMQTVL
# Ubiquitin carboxyl-terminal hydrolase 1 (Homo sapiens), sequence (O94782 whole entry, looked up): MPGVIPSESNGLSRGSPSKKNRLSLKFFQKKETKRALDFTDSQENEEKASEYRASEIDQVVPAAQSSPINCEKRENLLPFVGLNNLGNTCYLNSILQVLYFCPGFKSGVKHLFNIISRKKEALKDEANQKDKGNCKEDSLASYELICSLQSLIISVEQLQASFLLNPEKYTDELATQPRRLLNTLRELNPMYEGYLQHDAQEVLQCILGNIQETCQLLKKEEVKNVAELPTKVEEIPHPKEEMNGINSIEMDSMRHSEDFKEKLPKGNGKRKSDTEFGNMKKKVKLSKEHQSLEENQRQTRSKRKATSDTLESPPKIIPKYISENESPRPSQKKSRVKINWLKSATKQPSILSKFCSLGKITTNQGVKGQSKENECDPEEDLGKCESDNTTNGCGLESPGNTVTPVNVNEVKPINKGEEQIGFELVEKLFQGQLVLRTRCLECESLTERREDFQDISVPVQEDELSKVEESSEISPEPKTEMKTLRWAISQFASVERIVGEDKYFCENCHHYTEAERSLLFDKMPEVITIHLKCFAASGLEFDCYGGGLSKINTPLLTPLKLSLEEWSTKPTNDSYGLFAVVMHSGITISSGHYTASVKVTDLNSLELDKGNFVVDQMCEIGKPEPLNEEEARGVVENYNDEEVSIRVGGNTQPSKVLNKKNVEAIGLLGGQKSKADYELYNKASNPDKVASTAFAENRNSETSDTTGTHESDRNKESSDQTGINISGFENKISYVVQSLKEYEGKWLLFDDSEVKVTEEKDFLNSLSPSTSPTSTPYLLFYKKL
# Galactokinase (Homo sapiens), sequence (P51570 whole entry, looked up): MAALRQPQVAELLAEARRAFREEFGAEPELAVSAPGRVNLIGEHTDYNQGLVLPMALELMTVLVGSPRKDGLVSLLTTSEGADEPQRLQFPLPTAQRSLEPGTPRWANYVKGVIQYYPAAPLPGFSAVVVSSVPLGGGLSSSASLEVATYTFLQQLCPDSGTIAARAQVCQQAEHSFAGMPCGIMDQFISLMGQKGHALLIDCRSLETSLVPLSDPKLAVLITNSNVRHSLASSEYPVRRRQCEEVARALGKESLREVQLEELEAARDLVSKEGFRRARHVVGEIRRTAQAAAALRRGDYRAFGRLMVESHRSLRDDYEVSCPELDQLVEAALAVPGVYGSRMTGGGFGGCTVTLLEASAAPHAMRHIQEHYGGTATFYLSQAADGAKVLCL
# ATP-dependent 6-phosphofructokinase (Trypanosoma brucei brucei), sequence (O15648 whole entry, looked up): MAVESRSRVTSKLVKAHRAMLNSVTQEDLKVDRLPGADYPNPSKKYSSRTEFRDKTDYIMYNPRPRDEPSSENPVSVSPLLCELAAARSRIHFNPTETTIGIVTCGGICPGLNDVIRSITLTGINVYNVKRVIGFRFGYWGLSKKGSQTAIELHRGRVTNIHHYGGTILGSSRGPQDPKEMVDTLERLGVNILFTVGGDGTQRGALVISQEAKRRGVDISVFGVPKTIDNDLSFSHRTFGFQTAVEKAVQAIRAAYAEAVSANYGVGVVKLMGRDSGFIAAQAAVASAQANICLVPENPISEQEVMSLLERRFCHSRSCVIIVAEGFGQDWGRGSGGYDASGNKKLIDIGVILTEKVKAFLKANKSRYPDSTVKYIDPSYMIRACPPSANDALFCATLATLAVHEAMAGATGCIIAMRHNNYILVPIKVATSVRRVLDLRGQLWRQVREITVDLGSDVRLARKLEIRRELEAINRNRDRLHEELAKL
# Phosphoglycerate kinase, glycosomal (Trypanosoma brucei brucei), sequence (P07378 whole entry, looked up): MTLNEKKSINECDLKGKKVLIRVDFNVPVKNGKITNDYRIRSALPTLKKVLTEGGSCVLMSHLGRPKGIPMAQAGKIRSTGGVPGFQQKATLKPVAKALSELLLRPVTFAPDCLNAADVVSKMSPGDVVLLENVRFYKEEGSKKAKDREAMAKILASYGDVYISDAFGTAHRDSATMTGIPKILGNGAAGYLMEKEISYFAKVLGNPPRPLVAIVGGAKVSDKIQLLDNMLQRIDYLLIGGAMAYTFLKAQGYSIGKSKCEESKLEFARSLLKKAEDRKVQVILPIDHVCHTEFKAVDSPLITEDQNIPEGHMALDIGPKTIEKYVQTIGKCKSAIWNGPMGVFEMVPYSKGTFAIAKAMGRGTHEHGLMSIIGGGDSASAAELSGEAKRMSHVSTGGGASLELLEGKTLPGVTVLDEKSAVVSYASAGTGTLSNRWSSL
# Thyrotropin-releasing hormone receptor (Homo sapiens), sequence (P34981 whole entry, looked up): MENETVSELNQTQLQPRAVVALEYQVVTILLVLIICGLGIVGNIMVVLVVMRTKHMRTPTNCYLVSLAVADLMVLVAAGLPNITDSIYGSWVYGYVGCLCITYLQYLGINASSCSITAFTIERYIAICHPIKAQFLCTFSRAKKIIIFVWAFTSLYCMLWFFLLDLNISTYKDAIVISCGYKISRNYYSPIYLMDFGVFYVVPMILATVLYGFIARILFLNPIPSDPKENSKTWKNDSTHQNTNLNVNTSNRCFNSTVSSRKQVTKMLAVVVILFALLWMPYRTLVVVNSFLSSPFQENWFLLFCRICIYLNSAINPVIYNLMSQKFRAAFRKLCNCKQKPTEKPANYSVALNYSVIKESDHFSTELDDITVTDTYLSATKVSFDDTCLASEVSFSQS
# DNA dC->dU-editing enzyme APOBEC-3G (Homo sapiens), sequence (Q9HC16 whole entry, looked up): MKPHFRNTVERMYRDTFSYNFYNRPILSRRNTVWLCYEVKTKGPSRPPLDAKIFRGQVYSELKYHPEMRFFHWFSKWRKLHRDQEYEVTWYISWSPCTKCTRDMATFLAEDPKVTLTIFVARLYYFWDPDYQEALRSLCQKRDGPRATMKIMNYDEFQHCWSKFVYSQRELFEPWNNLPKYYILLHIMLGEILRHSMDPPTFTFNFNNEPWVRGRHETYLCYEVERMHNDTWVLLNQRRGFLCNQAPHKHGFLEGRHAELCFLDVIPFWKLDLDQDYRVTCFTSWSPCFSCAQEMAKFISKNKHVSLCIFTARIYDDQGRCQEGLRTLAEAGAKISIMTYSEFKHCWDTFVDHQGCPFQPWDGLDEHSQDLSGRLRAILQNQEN
smiles,measurement,setting,value
"Cc1c2oc3c(C)ccc(C(=O)N[C@@H]4C(=O)N[C@H](C(C)C)C(=O)N5CCC[C@H]5C(=O)N(C)CC(=O)N(C)[C@@H](C(C)C)C(=O)O[C@@H]4C)c3nc-2c(C(=O)N[C@@H]2C(=O)N[C@H](C(C)C)C(=O)N3CCC[C@H]3C(=O)N(C)CC(=O)N(C)[C@@H](C(C)C)C(=O)O[C@@H]2C)c(N)c1=O (I: T[dV]P[Sar][NMeV] / II: T[dV]P[Sar][NMeV]; ester I:1-I:C, II:1-II:C; linker I:N-II:N via Actinocin(9to1))",outcome,[1],inactive
O=C(NC(O)C(Cl)(Cl)Cl)NC(O)C(Cl)(Cl)Cl (centres undefined),outcome,[1],inactive
same,Potency,[2],inactive
FC(F)(F)c1cccc(C2=CCN(CCc3ccc4ccccc4c3)CC2)c1,outcome,[1],inactive
CCn1cc(C(=O)O)c(=O)c2ccc(C)nc21,outcome,[3],inactive
same,outcome,[4],inactive
same,activation,[5],1.06% (inactive)
same,outcome,[6],inactive
same,Potency,[7],inactive
same,outcome,[8],inactive
O=C1NCN(c2ccccc2)C12CCN(CC1COc3ccccc3O1)CC2 (centres undefined),outcome,[3],inactive
same,outcome,[4],inactive
same,Potency,[9],inactive
same,Potency,[10],inactive
same,Potency,[11],inactive
same,activation,[5],0.562% (inactive)
same,Potency,[12],inactive
same,viability change,[12],1.49%
same,outcome,[13],inactive
same,outcome,[6],inactive
same,Potency,[7],inactive
same,Potency,[14],inactive
same,Potency,[15],inactive
same,outcome,[16],inactive
same,outcome,[8],inactive
same,Potency,[2],inactive
same,Potency,[17],inactive
CC1OC(C)OC(C)O1 (centres undefined),outcome,[1],inactive
same,Potency,[2],inactive
CC(C)CC(N(C)C)C1(c2ccc(Cl)cc2)CCC1 (centres undefined),outcome,[1],inactive
same,Potency,[2],inactive
CN(C)CCC=C1c2ccccc2CCc2ccccc21,Potency,[10],1120 nM (active)
same,outcome,[8],inactive
same,Potency,[2],inactive
C=C1CC[C@@]2(O)[C@H]3Cc4ccc(O)c5c4[C@@]2(CCN3CC2CC2)[C@H]1O5,outcome,[1],inactive
same,Potency,[2],inactive
CC(=O)Nc1cc([As](=O)(O)O)ccc1O,outcome,[1],inactive
same,Potency,[2],inactive
N[C@@H](Cc1ccc(N(CCCl)CCCl)cc1)C(=O)O,outcome,[1],inactive
Clc1cccc(N2CCNCC2)c1,outcome,[3],inactive
same,outcome,[4],inactive
same,outcome,[6],inactive
same,Potency,[7],inactive
same,Potency,[2],inactive
same,outcome,[18],inactive
CC[N+](CC)(CC)CC,outcome,[3],inactive
same,outcome,[4],inactive
same,outcome,[1],inactive
same,outcome,[6],inactive
same,Potency,[7],inactive
same,outcome,[8],inactive
same,Potency,[2],inactive
CN1CCN(C(=O)O[C@H]2c3nccnc3C(=O)N2c2ccc(Cl)cn2)CC1,outcome,[1],inactive
CC(C)(N)Cc1ccc(Cl)cc1,outcome,[1],inactive
same,Potency,[2],inactive
CC[C@@H](CO)NC(=O)[C@@H]1C=C2c3cccc4[nH]cc(c34)C[C@H]2N(C)C1,Potency,[9],inactive
same,Potency,[10],447 nM (active)
same,Potency,[11],inactive
same,Potency,[19],inactive
same,Potency,[12],inactive
same,viability change,[12],-12.7%
same,outcome,[13],inactive
same,Potency,[15],inactive
same,outcome,[16],inactive
same,outcome,[8],inactive
same,Potency,[2],inactive
same,Potency,[17],inactive
CCN(C(C)=O)c1cccc(-c2ccnc3c(C#N)cnn23)c1,outcome,[1],inactive
same,Potency,[2],inactive
CC[N+]1(C)CCCC(OC(=O)C(O)(c2ccccc2)c2ccccc2)C1 (centres undefined),outcome,[1],inactive
same,Potency,[2],inactive
CCC(COC(=O)c1cc(OC)c(OC)c(OC)c1)(c1ccccc1)N(C)C (centres undefined),outcome,[1],inactive
CC(C)=CC1C(C(=O)OCc2cccc(Oc3ccccc3)c2)C1(C)C (centres undefined),outcome,[1],inactive
CCCC1CCCCN1 (centres undefined),outcome,[1],inactive
same,Potency,[2],inactive
COc1ccc(C(=O)c2c(C)n(CCN3CCOCC3)c3ccccc23)cc1,outcome,[1],inactive
Cn1c(CCCC(=O)O)nc2cc(N(CCCl)CCCl)ccc21,outcome,[1],inactive
same,Potency,[2],inactive
CN1C(=S)CN=C(c2ccccc2)c2cc(Cl)ccc21,outcome,[1],inactive
CCOP(=S)(OCC)Oc1cc(C)nc(C(C)C)n1,outcome,[1],inactive
CCN(CC)CCOC(=O)C(O)(c1ccccc1)c1ccccc1,outcome,[1],inactive
same,Potency,[2],inactive
Oc1cccc2cccnc12,outcome,[1],inactive
same,Potency,[2],inactive
c1ccc2c(c1)Nc1ccccc1S2,outcome,[1],inactive
OCCOc1ccccc1,outcome,[1],inactive
same,Potency,[2],inactive
Oc1ccccc1-c1ccccc1,outcome,[1],inactive
same,Potency,[2],inactive
